Whole data set: some 4,500 sequences, median “median log2 fold change of GCK-ALFA target abundance (FLAG IP / Myc IP barcode read proportion)” near 0.078, cut for the lowest 2% near -0.6. Only a selection was taken, and the lowest values are over-represented in it overall.
B1: GBRAP_80_6797 (protein)
chain: AAAALAAALAALAEVDAELAARVAAIVATARALGVSDADLADFVAAVLELAKADKEEAAALVDETEALLAEEAARGDTANATAVIRVHAGDALLAVEELE
B2: GBRAP_160_3998 (protein)
chain: SEKLAALKAEIAAILAETLELARGEDAAERLAVVRVMGGQILLTLEESGIVSDEALAAVDAILDATAAEVAANPDLTDAELAALLDATLARINAVLEEHS
B3: GBRAP_11_2747 (protein)
chain: KKEKLKEIAKAAEKLAKLLEELIKEGVDNEELLKEAEKALKELKKLVEEYGDESLKKLVEIIEEEFKKAKEDPENALKYLQNALAAARVLAGQVLLDIEE
B4: GBRAP_184_5076 (protein)
chain: AVLEETLRVEDLEEARARLAALRERVADFRGTLVVLVEMPEFERETARAVLEGLAAMKAAGYVTDVTVGFDAPLTEEQVDFVVDTADALGVKVTLALPEE
B5: GBRAP_35_5513 (protein)
chain: SSIDTETEMLVSTLEDATLAVEDLDPETLKKIVESLAELAREFILQNKNDLEALKRVKEELEKLAEALRKRGLDDPLIKEALEKVEEVIKLAEEEIKKIE
B6: GBRAP_160_4713 (protein)
chain: SETAEERKKYVDEEFERAKKLIEGETIEQRAIIVEGTVGEIIMEFVEDEKATDELIDEVIEIGDELVKTILENPNLTLEEIKELIDEAREKMKEAIDKHL
B7: GBRAP_78_6743 (protein)
chain: KAEEVIDETIETLNEALKALSSKPIEEVGDAMLHLLDASEALIEAEEEGFPLEYIEEAARHLAAAIAEIEAKGIELPAEIMAALKASLEALKALAAEKKA
B8: GBRAP_128_3161 (protein)
chain: AVEEAKKKTKELMEKIKNSSLEEVEKLAKELVEMMKTASDEEVEAMAEVILEELPKLSAEKLEILADVLEEKMPELSPFGQNQAADVLVEALNEAEELEE
B9: GBRAP_78_6611 (protein)
chain: ETKEKILKLLEEAEELAREVRKLAPEVAEQAAELEVLLGTAIYMVDTGSESKEEILETLEEAEKAAKELKKLVEGLAEEVQKLVKEALEKIKEAIKLLKE
B10: GBRAP_160_4329 (protein)
chain: SEEFEKLIEFIDEEFEETKELIKGLSLEQVKVLIEGTFGEIIMEMSENESISDELVDFVVAERDALLATLDANPDLSEEEIKALIDEARERIKEALKKEA
B11: GBRAP_125_3105 (protein)
chain: MEEEILEALKLLAKALGFDDEDAEEAARLAREFSVKMTLYALLKAEGEEELADLVEKLTEEQAKKVLLKVAEWLKKNPNATKEEVLKKLKEVILEELEKA
B12: GBRAP_125_3108 (protein)
chain: SEEEILEALKRLAKALGFSEEEAEEAAELARKFSVKQTLYALFLAEGEEELADLVEKLTEEQAKRALLKLAKWLEENPNATKEEVLEQAKKILEEELAKQ
B13: GBRAP_9_7175 (protein)
chain: LKEAAKKAIEGLKEAKEFALEVVPEEKKEEINAAFDELIETVKKMQADDSVTKEEFRETLEKGFDKIIELAKKNLDPEIAAIVETELLTIKAEVDELLDE
B14: GBRAP_160_3978 (protein)
chain: SEEIEKLKKEIKELAEEAKELIEGESYEERLTIVRVMFGEILMLLMSNENVSDETEEEVAKVGDETIAYLEANPDLTEEEIKELIKEAEKKIFEILEKNE
B15: GBRAP_160_4224 (protein)
chain: METVEKLVKIFRENFEEALELIEGESLEEQKVILDVAAGEVILEAEEIEEATEEMVEIVDKKAEEAREELLEAREASKEEKRKLIEEHAEKLRKELEKVA
B16: GBRAP_74_6501 (protein)
chain: AAADEAAAEEFAELLRRGASYEELMAHIAEMNVAALDLAVIKATEEARENAEKLTEEQIDALAELADRVFAESENPEAIAAAGELVKILYETEERRRAEE
B17: GBRAP_74_6499 (protein)
chain: SAATEAAAEEFAALLRAGASYEELMAHLAKMNVEALNAAVIKATEVARANADELTEEQIDALAELADRVFAESEDPEAIKAAGELVKILYERELRLEAER
B18: GBRAP_26_5460 (protein)
chain: MEEAERAAEAEVRAIAARLPDPRVAAAVVAEFSTELLEAEEAIENGEDPKEAFRKAREEFLAEARELMEEAGLSPEEIAAFEAELSAVFDKLEAEVLAEL
B19: GBRAP_52_6294 (protein)
chain: SMEEVEKKAKEIVELVKEGKLEEAIELAKKFVEENSLEEALELGKLLIEKIEELTPEEAELMLEVIEALAEEIEKEFGAEEEADILEAEAAAAAYKVLQK
B20: GBRAP_160_4717 (protein)
chain: SETAEKLKEYVDEEFDEAEELMKGESIEQRAIILEGTVGEIIMELFENPDASDELIDEVLKIGDEAVATLKANPDLSDEEIEELLDEARDKMKEAIDKHL
B21: GBRAP_137_3636 (protein)
chain: PNVTITTKTEDDLVEINIEFDDPELAEEVAELIEDVAHKHGALALSIEINEDGTLDATIWVPKEKAQALLDALIKALKEKFNATVTVIDEDTGEVKTIKA
B22: GBRAP_137_3623 (protein)
chain: KKVKITFYEEDGVAIAEITADTSVDKEKVLEIVEEVAEKHGVKLVVALTEPDEPAVFYLVGTPEQVIAAVKELIKRLKEELGIEVELSSEGAEELVEEVK
B23: GBRAP_137_3622 (protein)
chain: KKVTITFYEEDGVAIAEITADTSVDKEKVLALVEEVAEEHGVQLVEALVEPDEPLVLYLVGTPEQVIAAVKDLIERLKSELGIEVVLESEGAEELVEEVK
B24: GBRAP_160_4497 (protein)
chain: SERKERAKERARELVEEAAEAIREEEGEGKEQIARAYAGDIALELLELGVVSEEQEEEVLRLAEEGFRRMVEASEKGEEELERAAEELKRRLEELIEEFA
B25: GBRAP_160_4123 (protein)
chain: KEKKRKTLLDSAKDVEETLKIIEDLSPEEAGTLAIVTLGQILLDNDELDDEFPEIEKLADEAIEKLRETAKTDPEKLKELSKELLEEIRELLLKKAEELK
B26: GBRAP_52_5921 (protein)
chain: SDEEARALAEAILEAALAGREDELRALIKRLVEEKSLEEIKRVIEELARLTAELGPEHYDLFADIMDLLLDAAEEAGRDVEEVDYAIAEAAGLLYDAEQA
B27: GBRAP_160_4321 (protein)
chain: SALMEELKKEIEEIAEEAKELIEGESPEQRRTIVKVALGEILLLAIENPEISDELEDKIAEIADAAEAELDANPDLSEEEVKELLEKAVKEILELIEKEE
B28: GBRAP_160_3995 (protein)
chain: SEKKKKLLEKIKEILEETYELMKGESPEERLAIARVAAGDILLELFESELVSDETEEKIDEVLDEFVATVEANPDMSDEELKELLEETLEKIEKIIEENS
B29: GBRAP_160_4762 (protein)
chain: KEELKKLKEEIEEIFKEHIELLKEVPKEKAVTVVEGAMGEVLMLAFSSEAVSDELEEKIGEIMDEAVERAKENKDAPVEVHIKILEEAREKILELIEEEI

What follows are binders tested against GABARAP, O95166 (assay: median log2 fold change of GCK-ALFA target abundance (FLAG IP / Myc IP barcode read proportion) (log2 ratio); each designed protein is fused to an ALFA-tag nanobody in HEK293 cells to bring the named protein to FLAG-tagged glucokinase (GCK); Myc marks an untargeted standard; higher = target protein stabilised (more abundant)). Conditions: target protein: 3xFLAG-MCP-GCK-ALFA reporter; HEK293 landing pad (RPLP).
Sequence of GABARAP, O95166 (O95166 whole entry, the tested form may be a part): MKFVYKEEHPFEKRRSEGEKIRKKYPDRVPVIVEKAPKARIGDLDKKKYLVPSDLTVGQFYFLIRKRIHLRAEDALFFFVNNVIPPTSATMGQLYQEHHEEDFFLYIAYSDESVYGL
Outline: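 Binders fused to an ALFA nanobody were recombined as a library into HEK293 landing-pad cells, which were induced with 2 μg mL^−1 doxycycline and then transfected to express a FLAG-tagged target and a Myc-tagged standard. After 48 h, circular RNA barcodes recovered by anti-FLAG and anti-Myc immunoprecipitation of lysates were reverse transcribed, amplified and sequenced. Each binder's target abundance is the median log2 ratio of FLAG to Myc barcode read proportions, from barcodes present at ≥10^−7 in both replicates, binders carrying ≥3 barcodes per replicate, a 10^−6 pseudocount and pooled replicates.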
For B1, the “median log2 fold change” value was -0.147.
For B2, the “median log2 fold change” value was -0.533.
B3 was tested, and the “median log2 fold change” value was -0.119.
In the case of B4, the “median log2 fold change” value is reported as 0.0481.
B5 was tested, and the “median log2 fold change” value was 0.222.
B6 was tested, and the “median log2 fold change” value was -0.628.
For B7, the “median log2 fold change” value was -0.0804.
B8 was tested, and the “median log2 fold change” value was 0.0696.
B9 was tested, and the “median log2 fold change” value was 0.172.
B10 was tested, and the “median log2 fold change” value was -0.22.
In the case of B11, the “median log2 fold change” value is reported as -0.694.
In the case of B12, the “median log2 fold change” value is reported as -0.437.
For B13, the “median log2 fold change” value was 0.286.
B14 was tested, and the “median log2 fold change” value was 0.206.
For B15, the “median log2 fold change” value was -0.617.
For B16, the “median log2 fold change” value was 0.0485.
With B17 the “median log2 fold change” value was -0.772.
With B18 the “median log2 fold change” value was 0.197.
With B19 the “median log2 fold change” value was 0.0653.
B20 was tested, and the “median log2 fold change” value was -0.000956.
In the case of B21, the “median log2 fold change” value is reported as -0.117.
In the case of B22, the “median log2 fold change” value is reported as -0.628.
For B23, the “median log2 fold change” value was -0.288.
For B24, the “median log2 fold change” value was 0.292.
With B25 the “median log2 fold change” value was 0.128.
For B26, the “median log2 fold change” value was -0.394.
B27 was tested, and the “median log2 fold change” value was -0.0253.
B28 was tested, and the “median log2 fold change” value was -0.00842.
With B29 the “median log2 fold change” value was 0.0708.
